Experimental data as given in the supplement of paper PMC10646978.
± gives the standard deviation.

Columns and labels:
Conditions in all cases: modulator concentration 10 µM
[1] = test system: RAW-Dual (murine macrophage reporter line); assay: NF-kB reporter (SEAP) activity fold change vs agonist alone; higher = enhanced NF-kB activity
Procedure, shortened: (§1)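 Compound reached 10 μM final in each well by pin transfer, onto RAW-Dual murine macrophage reporter cells seeded at 50 000 per well in 384-well plates. After 1 hour at 37 °C, the cells were stimulated overnight with a PRR agonist. SEAP in the supernatant was read with QUANTI-Blue at 620 nm absorbance for NF-κB, and Lucia luciferase was read with QUANTI-Luc luminescence for IRF. Each signal was turned into fold change against the mean agonist-only control on the same plate, and two replicate plates were averaged with propagated errors.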

[2] = test system: RAW-Dual (murine macrophage reporter line); assay: IRF reporter (Lucia luciferase) activity fold change vs agonist alone; higher = enhanced IRF activity
Procedure, shortened: as §1

[3] = test system: RAW-Dual (murine macrophage reporter line); assay: viability score (confluency relative to resting cells, overnight) (fraction); higher = more viable, active = viable (0.7 or more)
Procedure, shortened: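 Confluency was the readout: RAW-Dual macrophages were imaged with IncuCyte after an overnight exposure to compound at 10 μM final. IncuCyte software produced two masks over all imaged wells. The viability score expresses confluency against resting cells, and both masks had to exceed 70% of resting cells for a compound to meet the cutoff.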

[4] = agonist: CpG ODN 1826 0.5 ug/mL

Structure (SMILES) | NF-kB reporter [1, 4] | NF-kB reporter ([1]; agonist: LPS 0.1 ug/mL) | NF-kB reporter ([1]; agonist: MPLA […]) | IRF reporter ([2]; agonist: 3'3'-cGAMP 10 ug/mL) | IRF reporter ([2]; agonist: LPS 0.1 ug/mL) | IRF reporter ([2]; agonist: MPLA […]) | viability score [3]
COc1nn(C)cc1C(=O)Nc1ccc(C(=O)NCCN2CCOCC2)cc1 | 1.02 ± 0.052 | 1.03 ± 0.083 | 0.893 ± 0.042 | 0.979 ± 0.049 | 1.28 ± 0.096 | 1.13 ± 0.23 | 0.994 (active)
Brc1ccc(-c2cc(-c3ccccc3)nc(N3CCCCC3)n2)cc1 | 0.951 ± 0.2 | 1.1 ± 0.092 | 1 ± 0.079 | 0.859 ± 0.03 | 1.17 ± 0.11 | 1.33 ± 0.15 | 1 (active)
O=C(NCCCOc1cccc2cccnc12)c1cnccn1 | 1.03 ± 0.059 | 0.979 ± 0.094 | 0.998 ± 0.035 | 0.95 ± 0.036 | 1.01 ± 0.052 | 0.99 ± 0.1 | 1 (active)
Br.CN(C)CCCC1(c2ccc(F)cc2)OCc2cc(C#N)ccc21 (stereo not drawn) | 0.81 ± 0.12 | 1.02 ± 0.29 | 0.95 ± 0.07 | 0.801 ± 0.043 | 1.37 ± 0.4 | 1.39 ± 0.24 | 0.979 (active)
CCN1C(=O)C(=C2SC(N3CCOCC3)=NC2=O)c2ccccc21 | 0.991 ± 0.08 | 1.07 ± 0.079 | 0.952 ± 0.064 | 0.949 ± 0.042 | 1.22 ± 0.13 | 0.978 ± 0.23 | 1.01 (active)
COC(=O)C1C(O)CCC2CN3CCc4c([nH]c5ccccc45)C3CC21.Cl (stereo not drawn) | 1.19 ± 0.28 | 0.917 ± 0.076 | 0.906 ± 0.058 | 0.92 ± 0.1 | 1.15 ± 0.25 | 1.23 ± 0.15 | 0.995 (active)
CC[C@@]1(O)C(=O)OCc2c1cc1n(c2=O)Cc2cc3c(CN(C)C)c(O)ccc3nc2-1.Cl | 2.27 ± 0.11 | 1.41 ± 0.12 | 2.16 ± 0.11 | 2.12 ± 0.15 | 2.89 ± 0.17 | 3.26 ± 0.26 | 0.725 (active)
CC(=O)Nc1ccc(S(=O)(=O)N2CCC(Oc3nc(C)cc(C)n3)C2)cc1 (stereo not drawn) | 1.13 ± 0.099 | 1.03 ± 0.078 | 0.969 ± 0.033 | 0.988 ± 0.063 | 0.987 ± 0.057 | 0.932 ± 0.15 | 0.998 (active)
Br.COc1ccc(C2=NN(c3nc(-c4ccc(OC)c(F)c4)cs3)C(c3ccc(OC)cc3)C2)cc1 (stereo not drawn) | 0.964 ± 0.068 | 0.997 ± 0.11 | 0.914 ± 0.1 | 0.805 ± 0.071 | 1.22 ± 0.08 | 1.05 ± 0.39 | 1.01 (active)
O=C(N/N=C/c1ccc([N+](=O)[O-])o1)c1ccc(O)cc1 | 1.54 ± 0.21 | 2.63 ± 0.4 | 2.97 ± 0.26 | 1.01 ± 0.051 | 1.88 ± 0.34 | 1.43 ± 0.12 | 0.968 (active)
COc1ccccc1N1C(=O)C(=Cc2ccc3c(c2)OCO3)SC1=S | 0.99 ± 0.16 | 1.05 ± 0.17 | 0.945 ± 0.14 | 0.951 ± 0.046 | 1.2 ± 0.24 | 1.22 ± 0.36 | 0.999 (active)
COc1cccc(-c2cc(C(=O)N3CCC(Oc4cc(C)n(C)c(=O)c4)CC3)n(C)n2)c1 | 1.01 ± 0.11 | 0.994 ± 0.1 | 0.983 ± 0.06 | 0.991 ± 0.059 | 0.964 ± 0.066 | 0.938 ± 0.085 | 1 (active)
C=CCNC(N)=S | 1.37 ± 0.2 | 1 ± 0.32 | 0.931 ± 0.077 | 0.898 ± 0.027 | 1.06 ± 0.4 | 0.986 ± 0.17 | 1.01 (active)
COCCOC(=O)C1=C(C)NC(C)=C(C(=O)OCC=Cc2ccccc2)C1c1cccc([N+](=O)[O-])c1 (stereo not drawn) | 0.586 ± 0.052 | 0.539 ± 0.074 | 1.07 ± 0.068 | 0.548 ± 0.035 | 1.06 ± 0.035 | 2.1 ± 0.43 | 0.989 (active)
